About 7,900 targets were measured; listed, in parts, are those with a hit and a random draw of the rest. About 0.6% of all pairs of compound and target were hits.
Assays:
Assay in all cases: log2 fold change, soluble protein after heating vs DMSO (PISA); higher = thermal stabilisation; K562 cells, 10 uM, 30 min; active = over 0.2 and 3.5 SD of the protein, either way, in both replicates (recomputed)
[1] = compound: C1=CC=C(C=C1)[C@H](COC2=CC3=C(C=C2)NC(=O)N3)NC(=O)C4=CC=CN(C4=O)CC5=CC(=C(C=C5)F)F
Procedure, shortened: (§1)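 Aliquots of K562 cells (2×10^6 cells/mL) treated with 10 μM compound for 30 min were heated for 3 min over 48°C-58°C. After pooling and extraction in PBS with 0.5% NP-40 at 4°C, soluble protein from a 21,000xg, 90 min spin was quantified by TMTpro 16plex LC-MS/MS with channel sums equalised. Thermal stability is expressed against control samples, from duplicates, as a log2 fold change.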

[2] = compound: CC1=C(SC2=C1C(=N[C@H](C3=NN=C(N32)C)CC(=O)N)C4=CC=C(C=C4)Cl)C
Procedure, shortened: as §1

[3] = compound: CC1=C2C(=CC=C1)N=C(N(C2=O)C3=CC=CC=C3C)CN4C=NC5=C(N=CN=C54)N
Procedure, shortened: as §1

[4] = compound: Cc1sc2c(c1C)C(c1ccc(Cl)cc1)=N[C@@H](CC(=O)OC(C)(C)C)c1nnc(C)n1-2
Procedure, shortened: as §1

[5] = compound: c1ccc([C@@H]2C[C@H]2NC2CCNCC2)cc1
Procedure, shortened: as §1

Measured: log2 fold change

ATP13A3 (UniProt Q9H7F0)
inactive: [1] -0.038 | [2] 0.008 | [3] 0.016 | [4] 0.018 | [5] -0.101

ARGLU1 (UniProt Q9NWB6)
Chain of UniProt Q9NWB6 (Q9NWB6 whole entry, looked up): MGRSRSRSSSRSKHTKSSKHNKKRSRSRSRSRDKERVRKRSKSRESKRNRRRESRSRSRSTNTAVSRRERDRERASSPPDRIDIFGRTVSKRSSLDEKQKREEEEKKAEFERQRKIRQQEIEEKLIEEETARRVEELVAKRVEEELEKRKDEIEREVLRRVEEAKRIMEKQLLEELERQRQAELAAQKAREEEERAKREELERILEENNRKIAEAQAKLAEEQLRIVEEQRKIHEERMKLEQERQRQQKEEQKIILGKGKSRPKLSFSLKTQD
inactive: [1] 0.072 | [2] -0.117 | [3] -0.013 | [4] 0.01 | [5] 0.096

ALG14 (UniProt Q96F25)
inactive: [1] -0.008 | [2] 0.019 | [3] 0.241 | [4] 0.051 | [5] 0.006

ACSF3 (UniProt Q4G176)
inactive: [1] 0.037 | [2] 0.086 | [3] 0.12 | [4] -0.067 | [5] 0.063

ATP6V1H (UniProt Q9UI12)
inactive: [1] -0.003 | [2] 0.065 | [3] 0.029 | [4] -0.019 | [5] -0.116

ABHD16A (UniProt O95870)
inactive: [1] -0.005 | [2] 0.011 | [3] 0.026 | [4] 0.066 | [5] -0.088

ACAD9 (UniProt Q9H845)
inactive: [1] 0.012 | [2] 0.028 | [3] 0.031 | [4] 0.022 | [5] 0.009

BID isoform 2 (UniProt P55957)
inactive: [1] -0.036 | [2] 0.059 | [3] 0.081 | [4] -0.076 | [5] -0.053

AGPS (UniProt O00116)
inactive: [1] -0.046 | [2] 0.081 | [3] 0.079 | [4] -0.031 | [5] -0.051

AP2M1 (UniProt C9JTK4)
inactive: [1] -0.113 | [2] 0.083 | [3] 0.131 | [4] 0.136 | [5] -0.076

BRD2 isoform 2 (UniProt P25440)
Chain of UniProt P25440 (P25440 whole entry, looked up): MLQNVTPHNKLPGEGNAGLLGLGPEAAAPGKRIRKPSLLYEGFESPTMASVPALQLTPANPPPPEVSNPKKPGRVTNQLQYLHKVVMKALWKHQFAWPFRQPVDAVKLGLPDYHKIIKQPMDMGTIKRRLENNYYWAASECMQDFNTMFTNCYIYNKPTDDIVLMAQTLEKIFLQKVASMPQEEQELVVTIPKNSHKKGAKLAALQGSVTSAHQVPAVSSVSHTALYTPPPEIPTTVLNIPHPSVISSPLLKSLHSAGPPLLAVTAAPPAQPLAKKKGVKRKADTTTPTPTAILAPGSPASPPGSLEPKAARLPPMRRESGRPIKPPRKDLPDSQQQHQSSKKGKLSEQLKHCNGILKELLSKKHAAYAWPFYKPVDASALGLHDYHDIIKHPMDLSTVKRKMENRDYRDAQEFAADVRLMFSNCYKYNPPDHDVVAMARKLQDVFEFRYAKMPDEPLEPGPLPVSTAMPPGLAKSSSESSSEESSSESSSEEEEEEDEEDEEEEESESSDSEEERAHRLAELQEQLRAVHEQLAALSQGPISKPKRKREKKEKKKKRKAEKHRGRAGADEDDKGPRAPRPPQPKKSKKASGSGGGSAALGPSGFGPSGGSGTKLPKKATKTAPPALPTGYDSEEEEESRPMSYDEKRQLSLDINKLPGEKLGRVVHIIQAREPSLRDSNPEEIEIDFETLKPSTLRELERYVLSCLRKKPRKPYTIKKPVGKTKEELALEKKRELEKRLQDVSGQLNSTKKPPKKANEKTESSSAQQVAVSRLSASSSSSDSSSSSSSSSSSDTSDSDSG
active: [2] 2.34 | [4] 2.33
inactive: [1] -0.257 | [3] 0.092 | [5] 0.029

ATG9A (UniProt Q7Z3C6)
inactive: [1] 0.018 | [2] 0.014 | [3] 0.021 | [4] -0.028 | [5] -0.05

ASH2L (UniProt Q9UBL3)
inactive: [1] 0.016 | [2] -0.013 | [3] 0.081 | [4] -0.031 | [5] 0.005

AKT2 (UniProt P31751)
inactive: [1] -0.124 | [2] 0.055 | [3] 0.061 | [4] 0.009 | [5] -0.028

AHCYL1 (UniProt O43865)
inactive: [1] 0.057 | [2] -0.004 | [3] 0.014 | [4] -0.03 | [5] -0.037

ATP6AP1 (UniProt Q15904)
Chain of UniProt Q15904 (Q15904 whole entry, looked up): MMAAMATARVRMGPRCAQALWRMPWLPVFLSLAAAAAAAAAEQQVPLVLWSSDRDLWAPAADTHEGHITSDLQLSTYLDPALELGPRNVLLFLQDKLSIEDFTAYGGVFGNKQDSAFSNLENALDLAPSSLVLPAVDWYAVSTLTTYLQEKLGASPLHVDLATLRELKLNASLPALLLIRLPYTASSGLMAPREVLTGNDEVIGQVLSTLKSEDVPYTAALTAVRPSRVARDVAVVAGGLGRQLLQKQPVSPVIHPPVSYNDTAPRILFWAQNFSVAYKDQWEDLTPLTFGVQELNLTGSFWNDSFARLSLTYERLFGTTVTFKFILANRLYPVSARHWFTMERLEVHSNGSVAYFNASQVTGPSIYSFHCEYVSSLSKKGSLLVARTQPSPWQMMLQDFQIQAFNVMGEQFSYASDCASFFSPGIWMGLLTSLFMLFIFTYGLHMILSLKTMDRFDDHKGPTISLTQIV
inactive: [1] 0.014 | [2] -0.069 | [3] -0.009 | [4] -0.055 | [5] -0.022

ALKBH4 (UniProt Q9NXW9)
inactive: [1] 0.023 | [2] -0.063 | [3] -0.078 | [4] 0.079 | [5] -0.033

AGRN (UniProt O00468)
inactive: [1] 0.06 | [2] 0.154 | [3] 0.043 | [4] -0.038 | [5] 0.028

BLVRB (UniProt P30043)
Chain of UniProt P30043 (P30043 whole entry, looked up): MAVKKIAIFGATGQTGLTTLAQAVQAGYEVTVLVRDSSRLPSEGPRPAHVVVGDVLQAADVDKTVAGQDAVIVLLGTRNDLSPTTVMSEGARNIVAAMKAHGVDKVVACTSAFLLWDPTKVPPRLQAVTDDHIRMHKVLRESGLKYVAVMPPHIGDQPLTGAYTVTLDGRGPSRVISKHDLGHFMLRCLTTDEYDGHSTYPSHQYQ
inactive: [1] -0.029 | [2] 0.027 | [3] -0.01 | [4] -0.006 | [5] 0.013

BAIAP2 (UniProt Q9UQB8)
inactive: [1] -0.019 | [2] 0.071 | [3] 0.072 | [4] 0.014 | [5] 0.002

ARFGEF1 (UniProt Q9Y6D6)
inactive: [1] -0.012 | [2] 0.034 | [3] 0.014 | [4] -0.063 | [5] -0.061

ACSM3 (UniProt Q53FZ2)
inactive: [1] -0.046 | [2] -0.051 | [3] 0.091 | [4] -0.03 | [5] -0.029

ANAPC2 (UniProt Q9UJX6)
inactive: [1] -0.017 | [2] 0.016 | [3] -0.005 | [4] 0.017 | [5] -0.049

BZW2 (UniProt Q9Y6E2)
inactive: [1] -0.069 | [2] 0.042 | [3] 0.025 | [4] -0.033 | [5] -0.014

ATP12A isoform 2 (UniProt P54707)
inactive: [1] -0.027 | [2] 0.062 | [3] 0.052 | [4] -0.044 | [5] -0.043

ARFGAP1 (UniProt Q8N6T3)
Chain of UniProt Q8N6T3 (Q8N6T3 whole entry, looked up): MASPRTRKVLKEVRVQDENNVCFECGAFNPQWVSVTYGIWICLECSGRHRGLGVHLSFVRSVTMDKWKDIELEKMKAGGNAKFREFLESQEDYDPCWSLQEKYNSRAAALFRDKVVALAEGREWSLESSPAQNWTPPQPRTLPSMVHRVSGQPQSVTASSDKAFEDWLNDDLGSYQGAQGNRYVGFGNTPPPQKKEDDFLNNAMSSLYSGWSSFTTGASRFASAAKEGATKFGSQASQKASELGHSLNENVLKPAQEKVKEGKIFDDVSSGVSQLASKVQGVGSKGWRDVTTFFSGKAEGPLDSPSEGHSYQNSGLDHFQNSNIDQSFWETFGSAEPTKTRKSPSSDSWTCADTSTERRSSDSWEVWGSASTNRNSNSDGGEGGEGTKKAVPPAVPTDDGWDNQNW
inactive: [1] 0.033 | [2] 0.077 | [3] 0.074 | [4] -0.064 | [5] -0.034

AAMP (UniProt Q13685)
inactive: [1] -0.015 | [2] -0.013 | [3] 0.014 | [4] -0.032 | [5] 0.021

AGPAT5 (UniProt Q9NUQ2)
inactive: [1] -0.015 | [2] 0.064 | [3] 0.007 | [4] -0.008 | [5] -0.025

AUH (UniProt Q13825)
inactive: [1] 0.015 | [2] 0.065 | [3] -0.116 | [4] -0.042 | [5] -0.001

ABHD11 (UniProt Q8NFV4)
inactive: [1] -0.008 | [2] 0.127 | [3] 0.136 | [4] -0.12 | [5] -0.037

AKT1 (UniProt P31749)
Chain of UniProt P31749 (P31749 whole entry, looked up): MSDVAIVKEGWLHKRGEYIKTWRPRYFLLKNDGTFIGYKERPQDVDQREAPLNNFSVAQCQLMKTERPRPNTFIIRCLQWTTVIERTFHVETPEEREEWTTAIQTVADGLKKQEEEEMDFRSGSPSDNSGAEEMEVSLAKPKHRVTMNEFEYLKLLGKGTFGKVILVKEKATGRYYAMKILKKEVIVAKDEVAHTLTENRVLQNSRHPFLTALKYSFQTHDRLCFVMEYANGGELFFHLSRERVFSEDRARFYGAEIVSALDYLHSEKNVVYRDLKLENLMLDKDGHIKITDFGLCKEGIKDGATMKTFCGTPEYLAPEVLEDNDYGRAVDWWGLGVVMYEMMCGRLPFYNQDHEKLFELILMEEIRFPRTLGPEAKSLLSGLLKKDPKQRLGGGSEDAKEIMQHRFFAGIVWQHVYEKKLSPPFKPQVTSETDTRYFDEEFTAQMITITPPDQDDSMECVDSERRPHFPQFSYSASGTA
inactive: [1] -0.068 | [2] 0.018 | [3] 0.034 | [4] 0.042 | [5] -0.072

ATP9B (UniProt O43861)
inactive: [1] -0.092 | [2] -0.001 | [3] 0.055 | [4] -0.048 | [5] 0.071

ADD3 (UniProt Q9UEY8)
inactive: [1] 0.019 | [2] 0.034 | [3] 0.023 | [4] -0.002 | [5] 0.029

ATP6V0A2 (UniProt Q9Y487)
inactive: [1] 0.018 | [2] -0.044 | [3] -0.007 | [4] -0.059 | [5] -0.014

BCLAF1 (UniProt Q9NYF8)
Chain of UniProt Q9NYF8 (Q9NYF8 whole entry, looked up): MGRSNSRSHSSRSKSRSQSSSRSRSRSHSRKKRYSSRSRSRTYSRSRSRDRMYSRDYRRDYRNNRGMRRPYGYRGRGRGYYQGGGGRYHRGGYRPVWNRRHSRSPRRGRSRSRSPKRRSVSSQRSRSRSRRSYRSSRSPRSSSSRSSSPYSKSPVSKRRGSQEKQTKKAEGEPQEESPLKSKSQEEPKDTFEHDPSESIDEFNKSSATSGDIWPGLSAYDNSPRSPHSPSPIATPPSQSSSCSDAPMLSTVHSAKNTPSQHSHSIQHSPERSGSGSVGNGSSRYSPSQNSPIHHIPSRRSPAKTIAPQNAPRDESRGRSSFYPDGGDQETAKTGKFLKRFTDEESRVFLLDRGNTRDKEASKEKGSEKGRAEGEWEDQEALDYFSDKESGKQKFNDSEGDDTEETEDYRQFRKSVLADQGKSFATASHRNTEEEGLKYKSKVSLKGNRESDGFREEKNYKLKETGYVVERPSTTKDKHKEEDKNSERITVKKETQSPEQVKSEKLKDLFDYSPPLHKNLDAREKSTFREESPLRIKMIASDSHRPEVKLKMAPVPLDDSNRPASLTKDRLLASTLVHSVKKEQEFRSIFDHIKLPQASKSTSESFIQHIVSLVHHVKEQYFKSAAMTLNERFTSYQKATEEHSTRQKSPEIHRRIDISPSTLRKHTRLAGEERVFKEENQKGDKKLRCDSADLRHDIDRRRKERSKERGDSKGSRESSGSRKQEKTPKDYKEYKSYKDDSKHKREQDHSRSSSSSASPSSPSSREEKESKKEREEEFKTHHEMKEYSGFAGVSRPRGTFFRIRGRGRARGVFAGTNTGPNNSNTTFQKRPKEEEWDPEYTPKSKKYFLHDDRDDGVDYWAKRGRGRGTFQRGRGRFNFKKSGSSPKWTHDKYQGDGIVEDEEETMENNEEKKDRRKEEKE
inactive: [1] 0.031 | [2] 0.027 | [3] -0.118 | [4] -0.013 | [5] 0.047

BRD8 isoform 2 (UniProt Q9H0E9)
inactive: [1] 0.035 | [2] -0.091 | [3] 0.167 | [4] 0.046 | [5] 0.038

AIP (UniProt O00170)
Chain of UniProt O00170 (O00170 whole entry, looked up): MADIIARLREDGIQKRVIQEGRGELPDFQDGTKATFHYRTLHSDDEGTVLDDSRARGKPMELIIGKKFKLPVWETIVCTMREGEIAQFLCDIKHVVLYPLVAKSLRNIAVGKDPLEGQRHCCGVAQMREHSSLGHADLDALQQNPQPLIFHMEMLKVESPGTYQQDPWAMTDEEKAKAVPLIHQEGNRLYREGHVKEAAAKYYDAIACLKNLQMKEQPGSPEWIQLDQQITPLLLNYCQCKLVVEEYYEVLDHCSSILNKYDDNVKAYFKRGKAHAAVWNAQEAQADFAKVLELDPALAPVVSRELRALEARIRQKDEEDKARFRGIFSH
inactive: [1] -0.031 | [2] 0.078 | [3] 0.042 | [4] -0.004 | [5] -0.018

ACSL1 (UniProt P33121)
inactive: [1] -0.019 | [2] 0.043 | [3] 0.064 | [4] 0.001 | [5] -0.03

ATP6V1C1 (UniProt P21283)
Chain of UniProt P21283 (P21283 whole entry, looked up): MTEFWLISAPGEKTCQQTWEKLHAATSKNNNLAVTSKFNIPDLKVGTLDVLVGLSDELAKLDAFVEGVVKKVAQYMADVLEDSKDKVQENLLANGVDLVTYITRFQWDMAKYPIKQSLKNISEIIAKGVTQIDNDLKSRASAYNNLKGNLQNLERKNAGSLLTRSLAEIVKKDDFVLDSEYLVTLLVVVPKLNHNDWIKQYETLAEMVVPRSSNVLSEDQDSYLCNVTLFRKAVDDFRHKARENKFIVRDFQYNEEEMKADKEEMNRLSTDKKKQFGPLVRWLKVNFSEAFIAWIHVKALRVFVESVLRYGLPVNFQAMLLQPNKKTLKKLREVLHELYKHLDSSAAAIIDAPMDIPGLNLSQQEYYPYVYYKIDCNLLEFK
inactive: [1] -0.011 | [2] 0.004 | [3] 0.05 | [4] -0.002 | [5] -0.039

ALKBH5 (UniProt Q6P6C2)
Chain of UniProt Q6P6C2 (Q6P6C2 whole entry, looked up): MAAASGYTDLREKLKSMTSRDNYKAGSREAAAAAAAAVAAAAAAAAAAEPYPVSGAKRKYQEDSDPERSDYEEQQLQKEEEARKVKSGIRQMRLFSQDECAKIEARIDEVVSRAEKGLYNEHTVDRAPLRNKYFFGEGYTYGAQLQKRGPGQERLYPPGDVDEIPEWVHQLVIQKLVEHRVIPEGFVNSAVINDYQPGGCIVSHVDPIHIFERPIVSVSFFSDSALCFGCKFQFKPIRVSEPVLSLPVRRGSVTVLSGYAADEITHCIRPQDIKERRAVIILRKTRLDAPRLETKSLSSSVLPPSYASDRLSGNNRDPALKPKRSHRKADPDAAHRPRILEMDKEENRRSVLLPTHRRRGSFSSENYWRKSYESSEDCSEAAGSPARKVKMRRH
inactive: [1] 0.065 | [2] -0.002 | [3] 0.085 | [4] -0.024 | [5] 0.028

ALG3 (UniProt Q92685)
inactive: [1] -0.061 | [2] 0.019 | [3] 0.072 | [4] 0.054 | [5] -0.026

APOB (UniProt P04114)
inactive: [1] 0.041 | [2] 0.028 | [3] 0.055 | [4] 0.034 | [5] -0.013

ANKZF1 (UniProt Q9H8Y5)
inactive: [1] -0.113 | [2] -0.037 | [3] -0.01 | [4] 0.15 | [5] -0.008

AP2M1 (UniProt Q96CW1)
inactive: [1] -0.005 | [2] 0.03 | [3] -0.013 | [4] 0.006 | [5] 0.009

ARMC8 (UniProt Q8IUR7)
inactive: [1] 0.05 | [2] -0.005 | [3] 0 | [4] 0.021 | [5] 0.011

ATP11A (UniProt P98196)
inactive: [1] 0.001 | [2] -0.003 | [3] 0.085 | [4] -0.034 | [5] 0.062

BRIP1 (UniProt Q9BX63)
inactive: [1] 0.042 | [2] -0.005 | [3] 0 | [4] -0.042 | [5] 0.122

ACP1 isoform 2 (UniProt P24666)
Chain of UniProt P24666 (P24666 whole entry, looked up): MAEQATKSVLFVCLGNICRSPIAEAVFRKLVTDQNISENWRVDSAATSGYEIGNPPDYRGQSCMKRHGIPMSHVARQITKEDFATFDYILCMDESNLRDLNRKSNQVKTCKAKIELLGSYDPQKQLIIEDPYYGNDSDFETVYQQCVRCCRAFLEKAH
inactive: [1] -0.107 | [2] -0.028 | [3] 0.004 | [4] 0.028 | [5] 0.022

AFG1L (UniProt Q8WV93)
inactive: [1] 0.025 | [2] 0.096 | [3] -0.008 | [4] -0.074 | [5] -0.129

ATP7B (UniProt P35670)
inactive: [1] 0 | [2] 0.094 | [3] 0.014 | [4] 0.022 | [5] 0.076

AGO1 (UniProt Q9UL18)
inactive: [1] -0.05 | [2] -0.066 | [3] -0.114 | [4] -0.016 | [5] 0.05

ATAD3B (UniProt Q5T9A4)
inactive: [1] -0.02 | [2] -0.023 | [3] -0.055 | [4] 0.123 | [5] 0.025

BCCIP (UniProt Q9P287)
inactive: [1] -0.044 | [2] -0.018 | [3] 0 | [4] -0.037 | [5] -0.062
